Reference: the supplement of paper PMC10849652
The full data set covers some 7,900 targets. This sample favours those with a hit. About 0.6% of all pairs of compound and target were hits.

Tests used:
Assay in all cases: log2 fold change, soluble protein after heating vs DMSO (PISA); higher = thermal stabilisation; K562 cells, 10 uM, 30 min; active = over 0.2 and 3.5 SD of the protein, either way, in both replicates (recomputed)
IRAK-1-4 Inhibitor I = compound: C1COCCN1CCN2C3=CC=CC=C3N=C2NC(=O)C4=CC(=CC=C4)[N+](=O)[O-] [IRAK-1-4 Inhibitor I]
Method in brief: (§1)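 Soluble protein was quantified by TMTpro 16plex LC-MS/MS after channel sums were equalised. It was obtained as the supernatant after 21,000xg for 90 min from pooled aliquots of K562 cells (2×10^6 cells/mL, 10 μM compound, 30 min) heated for 3 min across 48°C-58°C and extracted in PBS with 0.5% NP-40 at 4°C. Thermal stability values are relative to control samples and come from duplicates. They are given as log2 fold changes.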

ibrutinib = compound: C=CC(=O)N1CCC[C@@H](n2nc(-c3ccc(Oc4ccccc4)cc3)c3c(N)ncnc32)C1 [ibrutinib]
Method in brief: as §1

[1] = compound: CC(=O)c1cnc2ccc(-c3cc(Cl)c(O)c(Cl)c3)nc2c1N[C@H]1CC[C@H](CN(C)C)CC1
Method in brief: as §1

ralimetinib = compound: CC(C)(C)Cn1c(N)nc2ccc(-c3[nH]c(C(C)(C)C)nc3-c3ccc(F)cc3)nc21 [ralimetinib]
Method in brief: as §1

[2] = compound: CC(C)(O)CC(=O)NCCn1ccc2ncnc(Nc3ccc(Oc4cccc(C(F)(F)F)c4)c(Cl)c3)c21
Method in brief: as §1

[3] = compound: CC(C)C1=C2N=C(C=C(N2N=C1)NCC3=CC=CC=C3)NCCCCCCN
Method in brief: as §1

[4] = compound: CC(C)C[C@@H](C=O)NC(=O)[C@H](CC(C)C)NC(=O)[C@H](CC(C)C)NC(=O)OCc1ccccc1
Method in brief: as §1

pinometostat = compound: CC(C)N(C[C@H]1O[C@@H](n2cnc3c(N)ncnc32)[C@H](O)[C@@H]1O)[C@H]1C[C@@H](CCc2nc3cc(C(C)(C)C)ccc3[nH]2)C1 [pinometostat]
Method in brief: as §1

[5] = compound: CC1=C(C(CC(=O)N1)C2=CC=C(C=C2)C(F)(F)F)C(=O)NC3=C(C=C4C(=C3)C=NN4)F
Method in brief: as §1

[6] = compound: CC1=C(C2=C(C=C1)C(=O)C3=CC=CC=C3N2CCCN)C
Method in brief: as §1

[7] = compound: CC1=C(C=C(C=C1)NC(=O)C2=CC(=CC=C2)C(C)(C)C#N)NC3=CC4=C(C=C3)N=CN(C4=O)C
Method in brief: as §1

[8] = compound: CC1=C(C=C(C=C1)NC(=O)C2=CC(=CC=C2)N(C)C)NC(=O)C3=CC=C(C=C3)O
Method in brief: as §1

[9] = compound: CC1=CC=C(C=C1)SC2=C3C=C(SC3=CN=C2)C(=O)N
Method in brief: as §1

[10] = compound: CC1=NC(=CC=C1)C2=C(N=C(N2)C(C)(C)C)C3=CC4=NC=CN=C4C=C3
Method in brief: as §1

Nexturastat A = compound: CCCCN(Cc1ccc(C(=O)NO)cc1)C(=O)Nc1ccccc1 [Nexturastat A]
Method in brief: as §1

vemurafenib = compound: CCCS(=O)(=O)Nc1ccc(F)c(C(=O)c2c[nH]c3ncc(-c4ccc(Cl)cc4)cc23)c1F [vemurafenib]
Method in brief: as §1

[11] = compound: CCCS(=O)(=O)Nc1ccc(F)c(C(=O)c2c[nH]c3ncc(Cl)cc23)c1F
Method in brief: as §1

[12] = compound: CCCc1cc(C)[nH]c(=O)c1CNC(=O)c1cc(-c2ccnc(N3CCN(C)CC3)c2)cc2c1cnn2C(C)C
Method in brief: as §1

givinostat = compound: CCN(CC)Cc1ccc2cc(COC(=O)Nc3ccc(C(=O)NO)cc3)ccc2c1 [givinostat]
Method in brief: as §1

barasertib = compound: CCN(CCCOc1ccc2c(Nc3cc(CC(=O)Nc4cccc(F)c4)[nH]n3)ncnc2c1)CCOP(=O)(O)O [barasertib]
Method in brief: as §1

Measured: log2 fold change

FAM177A1 isoform 2 (UniProt Q8N128)
Chain of UniProt Q8N128 (Q8N128 whole entry, looked up): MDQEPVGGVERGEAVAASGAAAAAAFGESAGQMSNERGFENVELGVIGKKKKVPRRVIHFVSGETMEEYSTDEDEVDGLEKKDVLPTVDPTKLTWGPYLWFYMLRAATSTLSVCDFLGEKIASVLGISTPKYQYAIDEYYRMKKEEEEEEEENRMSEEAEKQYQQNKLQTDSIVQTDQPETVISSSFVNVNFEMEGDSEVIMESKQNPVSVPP
inactive: IRAK-1-4 Inhibitor I 0.042 | ibrutinib 0.038 | [1] 0.033 | ralimetinib 0 | [2] -0.242 | [3] -0.245 | [4] 0.029 | pinometostat 0.081 | [5] 0.062 | [6] -0.019 | [7] -0.071 | [8] 0.152 | [9] 0.101 | [10] 0.039 | Nexturastat A -0.064 | vemurafenib -0.061 | [11] 0.014 | [12] -0.02 | givinostat -0.045 | barasertib 0.037

CYB561A3 isoform 2 (UniProt Q8NBI2)
Chain of UniProt Q8NBI2 (Q8NBI2 whole entry, looked up): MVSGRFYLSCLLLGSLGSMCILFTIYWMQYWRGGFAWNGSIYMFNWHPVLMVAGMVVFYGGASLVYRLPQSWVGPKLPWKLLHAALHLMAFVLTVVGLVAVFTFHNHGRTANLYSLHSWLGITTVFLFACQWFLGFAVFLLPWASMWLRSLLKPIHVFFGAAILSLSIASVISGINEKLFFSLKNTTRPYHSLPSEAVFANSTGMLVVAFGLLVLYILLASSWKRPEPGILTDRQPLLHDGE
inactive: IRAK-1-4 Inhibitor I 0.024 | ibrutinib 0.014 | [1] 0.033 | ralimetinib -0.026 | [3] -0.164 | [4] -0.019 | pinometostat -0.054 | [5] -0.069 | [6] -0.027 | [7] 0.051 | [8] 0.025 | [9] -0.074 | [10] 0.02 | [11] 0.059 | [12] -0.086 | givinostat 0.033 | barasertib -0.057

CTSA (UniProt P10619)
inactive: IRAK-1-4 Inhibitor I -0.006 | ibrutinib 0.017 | [1] 0.038 | ralimetinib -0.027 | [2] 0.027 | [3] -0.204 | [4] -0.017 | pinometostat 0.014 | [5] 0.014 | [6] -0.058 | [7] -0.033 | [8] 0.011 | [9] -0.02 | [10] 0.003 | Nexturastat A -0.016 | vemurafenib -0.013 | [11] -0.039 | [12] -0.047 | givinostat 0.117 | barasertib 0

EIF3J isoform 2 (UniProt O75822)
Chain of UniProt O75822 (O75822 whole entry, looked up): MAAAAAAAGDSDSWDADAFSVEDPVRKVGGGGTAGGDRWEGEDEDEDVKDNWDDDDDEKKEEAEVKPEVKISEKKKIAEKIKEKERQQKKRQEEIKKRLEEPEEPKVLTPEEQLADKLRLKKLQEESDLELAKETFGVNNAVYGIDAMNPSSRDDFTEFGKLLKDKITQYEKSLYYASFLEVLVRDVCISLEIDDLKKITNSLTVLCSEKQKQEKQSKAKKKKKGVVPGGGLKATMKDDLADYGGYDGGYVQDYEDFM
inactive: IRAK-1-4 Inhibitor I 0.052 | ibrutinib 0.014 | [1] -0.071 | [2] -0.05 | [3] 0.036 | pinometostat -0.018 | [5] 0.046 | [6] 0.107 | [7] -0.1 | [9] 0.032 | [10] -0.02 | Nexturastat A 0.048 | vemurafenib -0.17 | [11] -0.062 | [12] -0.613 | givinostat -0.129 | barasertib -0.071

FAM3A (UniProt P98173)
inactive: IRAK-1-4 Inhibitor I -0.028 | ibrutinib -0.011 | [1] 0.028 | ralimetinib 0.023 | [2] -0.028 | [3] -0.07 | [4] 0.047 | pinometostat 0.007 | [5] 0.018 | [6] 0.088 | [7] -0.022 | [8] 0.012 | [9] -0.005 | [10] 0.003 | vemurafenib 0.015 | [11] 0.013 | [12] -0.031 | givinostat -0.001 | barasertib 0.014
active: Nexturastat A -0.304

ELMO1 (UniProt Q92556)
inactive: IRAK-1-4 Inhibitor I -0.022 | ibrutinib -0.176 | ralimetinib 0.069 | [2] -0.091 | [3] -0.094 | pinometostat -0.161 | [5] 0.037 | [7] -0.075 | [8] -0.005 | [10] -0.074 | Nexturastat A -0.101 | vemurafenib -0.172 | [12] 0.218 | givinostat -0.043 | barasertib -0.105
active: [4] 0.761

DIAPH1 (UniProt O60610)
inactive: IRAK-1-4 Inhibitor I -0.128 | ibrutinib -0.061 | [1] 0.072 | ralimetinib 0.168 | [2] 0 | [4] 0.07 | pinometostat 0.213 | [5] -0.017 | [6] -0.08 | [7] 0.018 | [8] -0.05 | [9] 0.025 | [10] -0.049 | Nexturastat A 0.19 | vemurafenib 0.041 | [11] 0.062 | [12] 0.08 | givinostat 0.051 | barasertib 0.077
active: [3] -0.373

CYP24A1 (UniProt Q07973)
Chain of UniProt Q07973 (Q07973 whole entry, looked up): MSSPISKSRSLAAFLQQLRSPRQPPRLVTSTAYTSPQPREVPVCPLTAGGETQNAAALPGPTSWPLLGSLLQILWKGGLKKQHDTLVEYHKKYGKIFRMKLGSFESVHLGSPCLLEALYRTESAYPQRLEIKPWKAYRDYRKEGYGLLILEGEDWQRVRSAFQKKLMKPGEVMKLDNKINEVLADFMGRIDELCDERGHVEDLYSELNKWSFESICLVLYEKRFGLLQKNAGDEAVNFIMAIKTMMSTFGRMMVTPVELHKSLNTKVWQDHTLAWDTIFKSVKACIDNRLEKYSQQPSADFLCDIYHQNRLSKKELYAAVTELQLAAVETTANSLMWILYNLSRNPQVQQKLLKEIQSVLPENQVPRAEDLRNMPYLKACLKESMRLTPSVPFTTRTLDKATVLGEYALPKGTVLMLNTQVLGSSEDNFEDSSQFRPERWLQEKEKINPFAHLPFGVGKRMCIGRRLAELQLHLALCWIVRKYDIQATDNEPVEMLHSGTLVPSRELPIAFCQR
inactive: IRAK-1-4 Inhibitor I -0.162 | ibrutinib -0.044 | [1] 0.187 | ralimetinib 0.412 | [3] 0.069 | [4] 0.31 | pinometostat 0.276 | [5] 0.083 | [6] -0.089 | [8] 0.051 | [9] -0.039 | [10] -0.306 | vemurafenib -0.198 | [11] -0.057 | [12] -0.183 | givinostat 0.233 | barasertib -0.146

EIF3J (UniProt O75822)
inactive: IRAK-1-4 Inhibitor I 0.118 | ibrutinib -0.031 | [1] 0.035 | ralimetinib 0.093 | [2] -0.031 | [3] -0.007 | [4] -0.079 | pinometostat -0.007 | [5] -0.019 | [6] -0.025 | [7] 0.01 | [8] -0.026 | [9] -0.005 | [10] 0.039 | Nexturastat A -0.068 | vemurafenib 0.05 | [11] -0.022 | [12] 0.004 | givinostat 0.011 | barasertib 0.046

EZH2 isoform 2 (UniProt Q15910)
inactive: IRAK-1-4 Inhibitor I -0.247 | ibrutinib -0.114 | [1] 0.115 | [2] -0.041 | [3] -0.239 | pinometostat 0.068 | [6] -0.11 | [7] 0.063 | [9] 0.127 | [10] 0.149 | Nexturastat A -0.173 | vemurafenib 0.377 | [11] 0 | givinostat 0.097 | barasertib 0.045
active: [12] 0.949

FAM193B (UniProt Q96PV7)
Chain of UniProt Q96PV7 (Q96PV7 whole entry, looked up): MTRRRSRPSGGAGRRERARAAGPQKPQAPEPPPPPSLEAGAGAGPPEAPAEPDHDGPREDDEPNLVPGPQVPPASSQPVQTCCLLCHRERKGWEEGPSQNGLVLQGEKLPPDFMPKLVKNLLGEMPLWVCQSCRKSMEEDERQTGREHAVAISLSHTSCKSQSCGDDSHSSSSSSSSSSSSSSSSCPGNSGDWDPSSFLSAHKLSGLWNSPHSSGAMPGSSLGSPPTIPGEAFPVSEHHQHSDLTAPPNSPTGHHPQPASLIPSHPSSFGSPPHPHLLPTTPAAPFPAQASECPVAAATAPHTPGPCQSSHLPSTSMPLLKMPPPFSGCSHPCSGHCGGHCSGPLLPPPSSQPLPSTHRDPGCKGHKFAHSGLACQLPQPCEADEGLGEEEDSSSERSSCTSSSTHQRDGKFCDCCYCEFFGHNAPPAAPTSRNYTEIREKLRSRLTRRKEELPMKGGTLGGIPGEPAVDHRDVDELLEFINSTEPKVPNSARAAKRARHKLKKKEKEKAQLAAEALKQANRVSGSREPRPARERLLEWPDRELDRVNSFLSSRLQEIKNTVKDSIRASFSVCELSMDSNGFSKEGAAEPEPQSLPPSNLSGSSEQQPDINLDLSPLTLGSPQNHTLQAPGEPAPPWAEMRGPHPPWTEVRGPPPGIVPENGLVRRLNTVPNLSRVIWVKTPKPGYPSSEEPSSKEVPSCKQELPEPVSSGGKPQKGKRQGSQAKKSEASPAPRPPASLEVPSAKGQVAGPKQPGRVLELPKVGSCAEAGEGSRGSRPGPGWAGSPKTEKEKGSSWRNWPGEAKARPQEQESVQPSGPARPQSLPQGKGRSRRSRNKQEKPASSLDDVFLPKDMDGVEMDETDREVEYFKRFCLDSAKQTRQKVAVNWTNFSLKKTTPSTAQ
inactive: IRAK-1-4 Inhibitor I -0.049 | ibrutinib -0.266 | [1] -0.03 | [2] -0.05 | pinometostat 0.112 | [6] -0.181 | [7] -0.16 | [9] -0.114 | [10] -0.034 | Nexturastat A 0.054 | vemurafenib -0.114 | [11] 0.005 | barasertib 0.045

FAM241A (UniProt Q8N8J7)
Chain of UniProt Q8N8J7 (Q8N8J7 whole entry, looked up): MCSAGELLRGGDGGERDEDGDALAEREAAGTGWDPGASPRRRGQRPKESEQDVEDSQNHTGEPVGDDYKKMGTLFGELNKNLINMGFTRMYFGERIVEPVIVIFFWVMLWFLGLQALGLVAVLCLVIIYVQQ
inactive: IRAK-1-4 Inhibitor I 0.011 | ibrutinib -0.094 | [1] 0.063 | ralimetinib -0.019 | [3] -0.008 | [4] 0.004 | pinometostat -0.029 | [5] 0.059 | [6] -0.008 | [8] -0.012 | [9] -0.031 | [10] -0.028 | vemurafenib -0.083 | [11] 0.015 | [12] -0.009 | givinostat -0.037 | barasertib 0.06
active: [7] 0.536

E2F4 (UniProt Q16254)
Chain of UniProt Q16254 (Q16254 whole entry, looked up): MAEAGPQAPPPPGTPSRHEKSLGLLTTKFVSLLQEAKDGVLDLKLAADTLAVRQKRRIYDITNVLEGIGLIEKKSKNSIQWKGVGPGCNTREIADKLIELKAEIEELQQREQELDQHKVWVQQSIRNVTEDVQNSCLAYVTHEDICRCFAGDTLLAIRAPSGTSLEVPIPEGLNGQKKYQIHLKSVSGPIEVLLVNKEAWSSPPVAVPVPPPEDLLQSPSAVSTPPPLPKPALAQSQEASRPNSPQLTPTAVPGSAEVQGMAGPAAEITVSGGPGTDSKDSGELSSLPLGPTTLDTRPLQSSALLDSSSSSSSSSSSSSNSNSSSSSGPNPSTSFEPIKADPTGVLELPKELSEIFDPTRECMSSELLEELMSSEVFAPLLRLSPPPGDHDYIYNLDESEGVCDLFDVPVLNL
inactive: IRAK-1-4 Inhibitor I -0.025 | ibrutinib -0.009 | [1] -0.073 | ralimetinib 0.011 | [2] -0.072 | [3] -0.167 | [4] 0.038 | pinometostat 0.001 | [5] 0 | [6] -0.119 | [7] 0.031 | [8] 0.011 | [9] 0.087 | [10] 0.079 | Nexturastat A 0.034 | vemurafenib -0.001 | [11] 0.02 | [12] 0.021 | givinostat 0.05 | barasertib 0.054

DNAJB1 (UniProt P25685)
Chain of UniProt P25685 (P25685 whole entry, looked up): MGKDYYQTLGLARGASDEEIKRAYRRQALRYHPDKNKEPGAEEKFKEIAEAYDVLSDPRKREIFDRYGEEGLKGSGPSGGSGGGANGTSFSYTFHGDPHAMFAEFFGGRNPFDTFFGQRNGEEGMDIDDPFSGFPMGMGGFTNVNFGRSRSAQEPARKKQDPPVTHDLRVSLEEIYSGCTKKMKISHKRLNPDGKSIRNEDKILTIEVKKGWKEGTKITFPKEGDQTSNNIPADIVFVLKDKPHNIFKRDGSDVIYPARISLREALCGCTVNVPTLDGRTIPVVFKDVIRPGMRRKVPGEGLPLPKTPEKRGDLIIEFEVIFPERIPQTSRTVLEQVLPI
inactive: IRAK-1-4 Inhibitor I -0.059 | ibrutinib -0.011 | [1] -0.017 | ralimetinib 0 | [2] -0.012 | [3] -0.015 | [4] -0.065 | pinometostat -0.086 | [5] -0.004 | [6] 0.022 | [7] 0.015 | [8] -0.045 | [9] -0.003 | [10] 0.086 | Nexturastat A -0.03 | vemurafenib 0.009 | [11] 0.028 | [12] -0.051 | givinostat 0.024 | barasertib 0.024

DCUN1D1 (UniProt Q96GG9)
Chain of UniProt Q96GG9 (Q96GG9 whole entry, looked up): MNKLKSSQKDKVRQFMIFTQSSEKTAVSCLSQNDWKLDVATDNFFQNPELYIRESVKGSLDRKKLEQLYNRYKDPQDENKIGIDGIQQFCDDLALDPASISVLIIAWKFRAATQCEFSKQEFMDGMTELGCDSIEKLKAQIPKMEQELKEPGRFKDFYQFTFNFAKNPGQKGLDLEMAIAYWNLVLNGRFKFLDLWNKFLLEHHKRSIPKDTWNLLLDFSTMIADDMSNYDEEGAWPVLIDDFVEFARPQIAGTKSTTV
inactive: IRAK-1-4 Inhibitor I 0.031 | ibrutinib 0.016 | [1] -0.06 | ralimetinib -0.047 | [2] -0.002 | [3] -0.061 | [4] -0.022 | pinometostat -0.035 | [5] 0.014 | [6] 0.018 | [7] -0.027 | [8] -0.077 | [9] 0.022 | [10] 0.078 | Nexturastat A 0.018 | vemurafenib 0.008 | [11] 0.05 | [12] -0.028 | givinostat -0.018 | barasertib 0.013

DYNC1I2 isoform 2 (UniProt Q13409)
Chain of UniProt Q13409 (Q13409 whole entry, looked up): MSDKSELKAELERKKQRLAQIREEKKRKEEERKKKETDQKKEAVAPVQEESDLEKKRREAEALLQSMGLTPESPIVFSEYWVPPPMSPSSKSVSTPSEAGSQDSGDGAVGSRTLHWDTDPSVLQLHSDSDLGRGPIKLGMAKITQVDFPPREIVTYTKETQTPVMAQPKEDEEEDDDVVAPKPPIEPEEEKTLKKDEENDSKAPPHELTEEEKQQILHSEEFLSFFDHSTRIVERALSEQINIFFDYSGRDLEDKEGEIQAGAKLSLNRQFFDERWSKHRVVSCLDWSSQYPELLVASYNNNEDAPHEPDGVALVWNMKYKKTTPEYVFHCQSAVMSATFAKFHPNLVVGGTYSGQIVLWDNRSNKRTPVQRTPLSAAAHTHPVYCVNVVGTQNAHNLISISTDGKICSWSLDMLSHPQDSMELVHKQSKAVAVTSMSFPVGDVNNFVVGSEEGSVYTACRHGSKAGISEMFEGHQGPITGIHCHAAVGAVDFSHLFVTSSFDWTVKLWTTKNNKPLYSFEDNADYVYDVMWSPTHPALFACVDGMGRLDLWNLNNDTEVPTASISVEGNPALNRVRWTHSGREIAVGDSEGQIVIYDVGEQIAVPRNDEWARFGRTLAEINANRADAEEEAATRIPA
inactive: IRAK-1-4 Inhibitor I 0.012 | ibrutinib 0.126 | [1] 0.106 | ralimetinib 0.055 | [2] -0.133 | [3] -0.105 | [4] 0.154 | pinometostat 0.023 | [6] -0.05 | [7] 0.006 | [8] -0.054 | [9] -0.179 | [10] 0.061 | Nexturastat A 0.047 | [11] 0.018 | [12] 0.271 | givinostat 0.044 | barasertib 0.015

EXOSC10 (UniProt Q01780)
Chain of UniProt Q01780 (Q01780 whole entry, looked up): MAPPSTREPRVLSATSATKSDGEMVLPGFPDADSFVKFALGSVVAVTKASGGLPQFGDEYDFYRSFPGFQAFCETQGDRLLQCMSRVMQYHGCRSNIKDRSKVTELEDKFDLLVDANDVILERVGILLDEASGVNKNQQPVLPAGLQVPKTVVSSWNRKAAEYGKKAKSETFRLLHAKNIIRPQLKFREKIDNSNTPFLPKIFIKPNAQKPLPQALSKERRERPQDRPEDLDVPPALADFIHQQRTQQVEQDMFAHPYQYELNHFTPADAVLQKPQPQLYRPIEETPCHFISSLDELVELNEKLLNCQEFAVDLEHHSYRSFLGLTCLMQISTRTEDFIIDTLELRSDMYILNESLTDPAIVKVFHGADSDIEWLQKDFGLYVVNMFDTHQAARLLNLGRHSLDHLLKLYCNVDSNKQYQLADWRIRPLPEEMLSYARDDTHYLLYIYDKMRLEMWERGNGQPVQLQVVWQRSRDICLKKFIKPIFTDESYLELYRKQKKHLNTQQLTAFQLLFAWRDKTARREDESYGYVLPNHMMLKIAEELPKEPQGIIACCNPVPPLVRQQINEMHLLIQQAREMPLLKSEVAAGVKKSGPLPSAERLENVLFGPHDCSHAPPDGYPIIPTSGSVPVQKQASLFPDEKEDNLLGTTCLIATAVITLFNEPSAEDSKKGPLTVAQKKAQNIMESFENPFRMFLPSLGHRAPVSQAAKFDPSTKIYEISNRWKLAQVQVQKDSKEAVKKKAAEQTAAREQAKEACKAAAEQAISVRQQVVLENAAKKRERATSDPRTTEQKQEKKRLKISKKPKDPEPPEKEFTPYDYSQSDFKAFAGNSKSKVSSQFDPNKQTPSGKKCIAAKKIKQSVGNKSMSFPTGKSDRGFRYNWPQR
inactive: IRAK-1-4 Inhibitor I 0.165 | ibrutinib 0.033 | [1] 0.026 | ralimetinib -0.261 | [2] -0.01 | [3] 0.213 | [4] 0.247 | pinometostat 0.059 | [6] 0.076 | [7] -0.537 | [8] 0.061 | [9] -0.07 | [10] -0.123 | vemurafenib -0.221 | [11] -0.18 | [12] -0.168 | givinostat 0.147 | barasertib 0.036
active: Nexturastat A 0.762
